Assay results as given in the antibiotic and cytotoxicity screens of Wong et al. (2023).
The whole screen tested about 39,000 compounds, of which about 1,500 (3.8%) were called active. The sample as a whole holds a higher share of actives than the screen did.

system: HSkMC (human skeletal muscle cells); test: cytotoxicity call (relative viability < 0.9); conditions: 10 µM

Structure (SMILES) | cytotoxicity call
COc1ccccc1CNC(=O)C[C@@H]1C[C@H]2c3cc(NC(=O)C4CCOCC4)ccc3O[C@H]2[C@@H](CO)O1 | inactive
Cc1ccc(OC(=O)N(C)C[C@@H]2OCc3ccccc3-c3ccccc3C(=O)N([C@@H](C)CO)C[C@@H]2C)cc1 | inactive
C[C@@H]1CN([C@@H](C)CO)C(=O)Cc2cc(NC(=O)Nc3ccc(C(F)(F)F)cc3)ccc2O[C@H]1CN(C)Cc1ccc(Cl)c(Cl)c1 | active
Cc1ccc(S(=O)(=O)Nc2ccc3c(c2)C(=O)N([C@@H](C)CO)C[C@@H](C)[C@@H](CN(C)Cc2ccc(-c4ccccc4)cc2)O3)cc1 | inactive
CCOC(=O)c1ccc(O)cc1 | inactive
COc1ccc(S(=O)(=O)Nc2cccc3c2O[C@@H](CN(C)Cc2ccc(-c4ccccc4)cc2)[C@H](C)CN([C@@H](C)CO)C3=O)cc1 | inactive
Fc1ccccc1-c1nc2ccn(Cc3ccc(-c4ccc(C(F)(F)F)cc4C(F)(F)F)nn3)cc-2n1 | active
C[C@@H]1CN([C@@H](C)CO)C(=O)c2cccc(NC(=O)Nc3ccc(C(F)(F)F)cc3)c2O[C@@H]1CN(C)S(=O)(=O)c1ccc(Cl)cc1 | inactive
C[C@H]1CN([C@@H](C)CO)C(=O)c2c(c3ccccc3n2C)-c2ccccc2CO[C@@H]1CN(C)Cc1ccc(-c2ccccc2)cc1 | inactive
COc1ccc(S(=O)(=O)N(C)C[C@@H]2Oc3cc(C4=CCCC4)ccc3S(=O)(=O)N([C@H](C)CO)C[C@@H]2C)cc1 | inactive
CN(C)CCCNC(=O)C[C@@H]1CC[C@H](NS(=O)(=O)c2ccccc2)[C@@H](CO)O1 | inactive
COc1ccc2c3c(n(c2c1)C)[C@H](CO)N(C[C@]13CCN(CC1)C(=O)c1ccccc1F)C(=O)Nc1ccccc1F | inactive
C[C@@H]1CCCCO[C@H](CN(C)C(=O)Nc2ccc3c(c2)OCO3)[C@H](C)CN([C@H](C)CO)C(=O)c2cc(NS(=O)(=O)c3cccs3)ccc2O1 | inactive
COc1ccc(C#Cc2cnc3c(c2)C(=O)N([C@H](C)CO)C[C@H](C)[C@@H](CN(C)C(=O)CC2CC2)O3)cc1 | inactive
COc1ccc(NC(=O)Nc2ccc3c(c2)CC(=O)N([C@@H](C)CO)C[C@H](C)[C@@H](CN(C)Cc2ccc(Cl)c(Cl)c2)O3)cc1 | inactive
CCN1C(C)(C)CC(Oc2ccc(C(=O)Nc3ccc(NC(=O)Nc4cc(C(C)(C)C)on4)cc3)nc2)CC1(C)C | active
C[C@@H]1CN([C@H](C)CO)C(=O)Cc2cc(NC(=O)Nc3ccc4c(c3)OCO4)ccc2O[C@H]1CN(C)Cc1ccc(Cl)c(Cl)c1 | inactive
C[C@@H]1CCCCO[C@@H](CN(C)C(=O)c2ccccc2)[C@@H](C)CN([C@H](C)CO)C(=O)c2cc(NC(=O)NC3CCCCC3)ccc2O1 | inactive
C[C@H]1CN([C@@H](C)CO)C(=O)Cc2cc(NC(=O)Nc3ccccc3)ccc2O[C@@H]1CN(C)C(=O)Nc1cccc2ccccc12 | inactive
C[C@@H]1CCCCO[C@H](CN(C)Cc2ccc(C(F)(F)F)cc2)[C@@H](C)CN([C@@H](C)CO)C(=O)c2cc(NC(=O)Nc3ccc(C(F)(F)F)cc3)ccc2O1 | inactive
Cc1ncc(CO)c(/C=N/O)c1O | inactive
C[C@@H]1CN([C@@H](C)CO)C(=O)c2cccc(NS(=O)(=O)c3cn(C)cn3)c2O[C@H]1CN(C)S(=O)(=O)c1cccs1 | inactive

Structure (SMILES) | cytotoxicity call
Cc1noc(C)c1NC(=O)N(C)C[C@@H]1Oc2ccc(NC(=O)Nc3ccc(C(F)(F)F)cc3)cc2C(=O)N([C@H](C)CO)C[C@@H]1C | inactive
Cc1ccc(S(=O)(=O)Oc2ccc(/N=N/c3ccc(-c4ccc(/N=N/c5c(O)ccc6cc(S(=O)(=O)O)cc(S(=O)(=O)O)c56)c(C)c4)cc3C)cc2)cc1 | inactive
C[C@H](CO)N1C[C@H](C)[C@@H](CN(C)C(=O)Cc2ccccc2)OCCCC[C@H](C)Oc2ccc(NC(=O)Nc3ccc(C(F)(F)F)cc3)cc2C1=O | inactive
C[C@@H]1CCCCO[C@@H](CN(C)Cc2ccc3c(c2)OCO3)[C@@H](C)CN([C@H](C)CO)C(=O)c2cc(NS(=O)(=O)c3ccccc3)ccc2O1 | inactive
C[C@H](CO)N1C[C@H](C)[C@@H](CN(C)C(=O)Nc2ccccc2F)Oc2ncc(Br)cc2C1=O | inactive
C[C@H](CO)N1C[C@H](C)[C@@H](CN(C)Cc2ccc3c(c2)OCO3)Oc2ccc(NC(=O)Nc3ccc(C(F)(F)F)cc3)cc2C1=O | active
CC(C)Oc1cccc(CC(=O)N2CCC[C@](CC[N+]34CCC(c5ccccc5)(CC3)CC4)(c3ccc(Cl)c(Cl)c3)C2)c1 | inactive
C=CC[C@@H](CC(=O)N[C@@H](CO)Cc1ccccc1)C(=O)NC[C@H](OC(=O)[C@@H](CC=C)Cc1ccc(F)cc1)c1ccccc1 | inactive
COc1ccc(NC(=O)Nc2ccc3c(c2)C(=O)N([C@H](C)CO)C[C@@H](C)[C@H](CN(C)Cc2ccc(Cl)c(Cl)c2)OCCCC[C@H](C)O3)cc1 | active
CC[N+](CC)(CC)CCOc1ccc(/C=C/c2ccccc2)cc1 | inactive
COc1ccc(-c2coc3cc(O)cc(OC)c3c2=O)cc1 | inactive
Cc1ccc(S(=O)(=O)N(C)C[C@@H]2Oc3ccc(NS(=O)(=O)c4cn(C)cn4)cc3CC(=O)N([C@@H](C)CO)C[C@H]2C)cc1 | inactive
COc1ccc(NC(=O)N(C)C[C@@H]2Oc3ccc(NC(=O)Nc4cccc5ccccc45)cc3C(=O)N([C@H](C)CO)C[C@@H]2C)cc1 | inactive
C[C@@H]1CN([C@H](C)CO)C(=O)c2cc(NC(=O)Nc3ccc4c(c3)OCO4)ccc2O[C@@H]1CN(C)Cc1ccc(C(F)(F)F)cc1 | active
Cc1ccc(S(=O)(=O)N(c2cccc(-n3cc(CCC(=O)NO)nn3)c2)S(=O)(=O)c2ccc(C)cc2)cc1 | active
C[C@H]1CN([C@@H](C)CO)C(=O)c2cccc(NC(=O)c3cnccn3)c2O[C@@H]1CN(C)S(=O)(=O)c1cccs1 | inactive
Cc1noc(C)c1S(=O)(=O)N(C)C[C@@H]1Oc2ccc(NC(=O)Cn3cnnn3)cc2C(=O)N([C@@H](C)CO)C[C@@H]1C | inactive
COc1ccc(NC(=O)Nc2ccc3c(c2)C(=O)N([C@H](C)CO)C[C@@H](C)[C@@H](CN(C)Cc2ccc(C(=O)O)cc2)OCCCC[C@H](C)O3)cc1 | inactive
O=C(CCCCCCC(=O)Nc1ccc([C@H]2C[C@H](c3ccccc3)O[C@H](c3ccccc3)O2)cc1)NO | inactive
C[C@H]1CN([C@@H](C)CO)C(=O)c2cccc(NS(=O)(=O)c3ccc(Cl)cc3)c2O[C@H]1CN(C)C(=O)Nc1ccc(C(F)(F)F)cc1 | active
C[C@@H]1CCCCO[C@H](CN(C)CC2CCCCC2)[C@H](C)CN([C@@H](C)CO)C(=O)c2cc(NC(=O)Nc3cccc4ccccc34)ccc2O1 | active
O=C(C[C@H]1C[C@@H]2c3cc(NS(=O)(=O)c4ccc(F)cc4)ccc3O[C@@H]2[C@@H](CO)O1)N1CCOCC1 | inactive

Structure (SMILES) | cytotoxicity call
Cc1ccc(S(=O)(=O)N[C@H]2CC[C@@H](CC(=O)N3CCC(Cc4ccccc4)CC3)O[C@@H]2CO)cc1 | inactive
C[C@@H]1CN([C@H](C)CO)C(=O)c2cc(NC(=O)Cn3cnnn3)ccc2O[C@@H]1CN(C)Cc1ccc(C(F)(F)F)cc1 | inactive
Cc1ccc(S(=O)(=O)N(C)C[C@H]2OCCCC[C@@H](C)Oc3ccc(NC(=O)Nc4ccc(F)cc4)cc3C(=O)N([C@@H](C)CO)C[C@@H]2C)cc1 | active
C[C@H](CO)N1C[C@H](C)[C@@H](CN(C)C(=O)C2CCCCC2)Oc2cc(-c3cncnc3)ccc2S1(=O)=O | inactive
C[C@@H]1CN([C@H](C)CO)C(=O)c2cc(NC(=O)Nc3ccccc3)ccc2O[C@@H](C)CCCCO[C@H]1CN(C)Cc1ccc(Cl)c(Cl)c1 | active
Cc1noc(C)c1NC(=O)Nc1ccc2c(c1)CC(=O)N([C@@H](C)CO)C[C@H](C)[C@H](CN(C)S(=O)(=O)c1cccs1)O2 | inactive
Cc1ccc(S(=O)(=O)Nc2ccc3c(c2)CC(=O)N([C@H](C)CO)C[C@@H](C)[C@H](CN(C)Cc2ccc(C(F)(F)F)cc2)O3)cc1 | inactive
C[C@@H]1CN([C@H](C)CO)S(=O)(=O)c2ccc(C#Cc3ccc(F)cc3)cc2O[C@H]1CN(C)C(=O)CN(C)C | inactive
C[C@@H]1CN([C@@H](C)CO)C(=O)c2cc(NC(=O)Nc3ccccc3)ccc2O[C@@H](C)CCCCO[C@H]1CN(C)S(=O)(=O)c1ccccc1F | inactive
COc1ccc(CCNS(=O)(=O)c2cn(C)c(=O)n(C)c2=O)cc1 | inactive
CCC(C)C1OC2(CCC1C)CC1CC(CC=C(C)C(OC3CC(OC)C(OC4CC(OC)C(O)C(C)O4)C(C)O3)C(C)C=CC=C3COC4C(O)C(C)=CC(C(=O)O1)C34O)O2 (centres undefined) | inactive
C[C@@H]1CN([C@H](C)CO)C(=O)c2cc(NS(C)(=O)=O)ccc2O[C@@H](C)CCCCO[C@H]1CN(C)S(=O)(=O)c1cccs1 | inactive
C[C@H]1CN([C@@H](C)CO)C(=O)Cc2cc(NC(=O)Nc3ccc(F)cc3)ccc2O[C@@H]1CN(C)Cc1ccc(Oc2ccccc2)cc1 | inactive
COc1ccc(NC(=O)Nc2cccc3c2O[C@H](CN(C)C(=O)Nc2ccc(C(F)(F)F)cc2)[C@@H](C)CN([C@@H](C)CO)C3=O)cc1 | inactive
CC(C)C[C@H](NC(=O)[C@@H](Cc1c[nH]c2ccccc12)NC(=O)[C@H](Cc1ccc(O)cc1)NC(=O)[C@H](CO)NC(=O)[C@H](Cc1c[nH]c2ccccc12)NC(=O)[C@H](Cc1cnc[nH]1)NC(=O)[C@@H]1CCC(=O)N1)C(=O)N[C@@H](CCCNC(=N)N)C(=O)N1CCC[C@H]1C(=O)NCC(N)=O | inactive
COC(=O)C1=CO[C@@H](O[C@@H]2O[C@H](CO)[C@@H](O)[C@H](O)[C@H]2O)/C(=C\CO)[C@@H]1CC(=O)OCCc1ccc(O)cc1 | inactive
COc1ccc(S(=O)(=O)Nc2ccc3c(c2)C(=O)N([C@@H](C)CO)C[C@H](C)[C@H](CN(C)Cc2ccc(Cl)c(Cl)c2)O3)cc1 | inactive
C[C@@H]1CN([C@H](C)CO)C(=O)Cc2cc(NS(=O)(=O)c3cccs3)ccc2O[C@@H]1CN(C)Cc1ccncc1 | inactive
C[C@@H]1CCCCO[C@H](CN(C)C(=O)Nc2cccc3ccccc23)[C@H](C)CN([C@H](C)CO)C(=O)c2cc(NS(C)(=O)=O)ccc2O1 | inactive
C[C@@H]1CN([C@@H](C)CO)C(=O)c2cc(NC(=O)Nc3ccc(C(F)(F)F)cc3)ccc2O[C@H]1CN(C)S(=O)(=O)c1ccc(F)cc1 | inactive
